Measured values: PubChem BioAssay (EPA / NIEHS)
Activity calls are given as the source filed them. The calls were made as follows: active = hit-call score of the fitted dose curve at least 0.9, where 1 is the maximum; inactive = score below 0.9.

Experiments:
Details in all cases: mRNA level, 48 h; actives raise or lower the signal
[1] = read-out: growth arrest and DNA damage 45 (GADD45G), GADD45G (gene 10912); test: LTEA_HepaRG_GADD45G: Life Technologies and Expression Analysis (LTEA) Assay for growth arrest and DNA damage 45 (GADD45G) using HepaRG (AID 2283499)
Outline: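 Differentiated human HepaRG cells in serum-free induction medium were exposed for 48 h to 8 half-log concentrations up to 100 uM in 0.5% DMSO, in duplicate. GADD45G mRNA was measured by TaqMan qRT-PCR, normalised to ACTB, GAPDH and POLR2A, and fitted bidirectionally against DMSO.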

[2] = read-out: Glutamate-cysteine ligase regulatory (GCLM), GCLM (gene 2730); test: LTEA_HepaRG_GCLM: Life Technologies and Expression Analysis (LTEA) Assay for Glutamate-cysteine ligase regulatory (GCLM) using HepaRG (AID 2283500)
Outline: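 GCLM expression quantified by qRT-PCR, normalized to three housekeeping genes, after 48 h chemical treatment of HepaRG cells in duplicate at 8 concentrations (top 100 uM, half-log steps, 0.5% DMSO). Changes fitted both directions against vehicle.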

[3] = read-out: Glutathione S-transferase M3 (GSTM3), GSTM3 (gene 2947); test: LTEA_HepaRG_GSTM3: Life Technologies and Expression Analysis (LTEA) Assay for Glutathione S-transferase M3 (GSTM3) using HepaRG (AID 2283501)
Outline: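 Differentiated HepaRG cells in serum-free induction medium were exposed in duplicate for 48 h to 8 half-log concentrations up to 100 uM in 0.5% DMSO. GSTM3 mRNA was measured by TaqMan qRT-PCR, normalized to ACTB/GAPDH/POLR2A, and fitted bidirectionally versus DMSO.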

[4] = read-out: Heat shock 70 kDa protein 1 (HSPA1A), gene 3303; test: LTEA_HepaRG_HSPA1A: Life Technologies and Expression Analysis (LTEA) Assay for Heat shock 70 kDa protein 1 (HSPA1A) using HepaRG (AID 2283502)
Outline: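 HSPA1A expression measured by qRT-PCR with ACTB/GAPDH/POLR2A normalization; curves fitted in both directions relative to DMSO vehicle. Exposure: 48 h in HepaRG cells, duplicate 8-point half-log series from 100 uM, 0.5% DMSO, serum-free induction medium.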

[5] = read-out: Hypoxia-inducible factor 1-alpha (Homo sapiens) (UniProt Q16665); test: LTEA_HepaRG_HIF1A: Life Technologies and Expression Analysis (LTEA) Assay for Hypoxia-inducible factor 1 (HIF1A) Trancription factor using HepaRG (AID 2283503);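 also: HIF1A transcript by TaqMan qRT-PCR normalized to ACTB GAPDH and POLR2A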
Description: LTEA_HepaRG is a cell based, multiplexed-readout assay that uses HepaRG, a human liver cell line, with measurements taken at 48 hours after chemical dosing on a 96-well plate.LTEA_HepaRG_HIF1A is one of 102 assay component(s) measured in the LTEA HepaRG cell culture assay. It is a marker of Cell proliferation, survival, death.Data from the assay component LTEA_HepaRG_HIF1A was analyzed into 1 endpoint. This assay endpoint, LTEA_HepaRG_HIF1A, was analyzed with bidirectional fitting relative to DMSO as the negative control and baseline of activity. Using a type of inducible reporter, measures of mRNA induction for gain or loss-of-signal activity can be used to understand regulation of transcription factor activity. To generalize the intended target to other relatable targets, this assay endpoint is annotated to the dna binding intended target family, where the subfamily is basic helix-loop-helix protein.
A total of 1060 chemcials from the ToxCast library were tested in eight-point concentration-response experiments. Cell culture and cytotoxicity assays were conducted at Thermo Fisher Scientific's Custom Services facility (Madison, WI). […] Fluidigm's 96.96 Dynamic ArrayTM (Fluidigm, Amsterdam, the Netherlands) technology was used for gene expression analyses by quantitative reverse transcription polymerase chain reaction (qRT-PCR, performed by Quintiles/Expression Analysis, Durham, NC)89. […]

[6] = read-out: 3-Hydroxy-3-Methylglutaryl-CoA Synthase 2 (HMGCS2), HMGCS2 (gene 3158); test: LTEA_HepaRG_HMGCS2: Life Technologies and Expression Analysis (LTEA) Assay for 3-Hydroxy-3-Methylglutaryl-CoA Synthase 2 (HMGCS2) using HepaRG (AID 2283504)
Outline: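 Differentiated human HepaRG cells were exposed in duplicate for 48 h in serum-free induction medium to eight concentrations (top 100 uM, half-log steps, 0.5% DMSO). HMGCS2 mRNA was quantified by TaqMan qRT-PCR, normalised to ACTB, GAPDH and POLR2A, then fitted bidirectionally against DMSO.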

[7] = read-out: HGF (gene 3082); test: LTEA_HepaRG_HGF: Life Technologies and Expression Analysis (LTEA) Assay for Hepatocyte Growth Facto (HGF) using HepaRG (AID 2283505)
Outline: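 Differentiated human HepaRG cells in serum-free induction medium were exposed in duplicate for 48 h to eight concentrations (top 100 uM, half-log steps, 0.5% DMSO). HGF mRNA was quantified by qRT-PCR, normalized to ACTB, GAPDH and POLR2A.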

[8] = read-out: Intercellular Adhesion Molecule 1 (ICAM1), ICAM1 (gene 3383); test: LTEA_HepaRG_ICAM1: Life Technologies and Expression Analysis (LTEA) Assay for Intercellular Adhesion Molecule 1 (ICAM1) using HepaRG (AID 2283507)
Outline: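 Differentiated HepaRG cells in serum-free induction medium were exposed in duplicate for 48 h to eight half-log concentrations up to 100 uM in 0.5% DMSO. Transcript levels were measured by qRT-PCR normalized to ACTB, GAPDH and POLR2A; bidirectional fits relative to DMSO.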

[9] = read-out: Insulin-like growth factor-binding protein 1 (IGFBP1), IGFBP1 (gene 3484); test: LTEA_HepaRG_IGFBP1: Life Technologies and Expression Analysis (LTEA) Assay for Insulin-like growth factor-binding protein 1 (IGFBP1) using HepaRG (AID 2283508)
Outline: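 Differentiated human HepaRG cells in serum-free induction medium were exposed in duplicate for 48 h to eight concentrations, top 100 uM with half-log dilutions, in 0.5% DMSO. Transcript levels came from qRT-PCR normalised to ACTB, GAPDH and POLR2A, fitted bidirectionally against DMSO.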

[10] = read-out: Interleukin 6 (IL6), IL6 (gene 3569); test: LTEA_HepaRG_IL6: Life Technologies and Expression Analysis (LTEA) Assay for Interleukin 6 (IL6) using HepaRG (AID 2283509)
Outline: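 Transcript levels, normalized to three housekeeping genes, were quantified by qRT-PCR after 48 h chemical treatment of HepaRG cells. Eight-point half-log series from 100 uM in 0.5% DMSO, duplicates. Fitted both directions against DMSO baseline.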

Measured: outcome

Sequence of Hypoxia-inducible factor 1-alpha (Homo sapiens) (Q16665 whole entry, looked up): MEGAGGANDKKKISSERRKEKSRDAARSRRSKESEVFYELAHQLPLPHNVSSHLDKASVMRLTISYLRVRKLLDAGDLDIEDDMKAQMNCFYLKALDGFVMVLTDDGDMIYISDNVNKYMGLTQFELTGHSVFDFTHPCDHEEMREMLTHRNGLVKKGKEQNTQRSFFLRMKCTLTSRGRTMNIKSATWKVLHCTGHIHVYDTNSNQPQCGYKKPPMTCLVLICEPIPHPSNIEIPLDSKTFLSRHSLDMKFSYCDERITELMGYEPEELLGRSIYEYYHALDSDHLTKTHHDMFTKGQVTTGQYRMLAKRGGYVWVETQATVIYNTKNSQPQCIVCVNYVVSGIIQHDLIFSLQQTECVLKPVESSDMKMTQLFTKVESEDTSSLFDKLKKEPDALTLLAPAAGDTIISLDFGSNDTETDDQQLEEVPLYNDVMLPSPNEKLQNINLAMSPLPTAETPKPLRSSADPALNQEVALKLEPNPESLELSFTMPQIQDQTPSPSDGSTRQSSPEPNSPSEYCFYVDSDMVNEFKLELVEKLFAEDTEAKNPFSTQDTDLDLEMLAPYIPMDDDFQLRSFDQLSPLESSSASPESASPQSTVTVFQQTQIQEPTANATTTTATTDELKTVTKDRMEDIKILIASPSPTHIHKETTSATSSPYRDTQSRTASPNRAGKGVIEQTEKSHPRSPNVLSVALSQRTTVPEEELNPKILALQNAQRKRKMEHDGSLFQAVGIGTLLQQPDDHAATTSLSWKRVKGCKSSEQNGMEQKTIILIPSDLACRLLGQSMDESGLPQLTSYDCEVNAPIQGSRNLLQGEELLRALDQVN

CS(=O)(=O)OCCCCOS(C)(=O)=O
inactive: [1] | [2] | [3] | [4] | [5] | [6] | [7] | [8] | [9] | [10]
